This is an account of results in PubChem BioAssay AID618 (Sanford-Burnham Center for Chemical Genomics, 2007).

The campaign covered roughly 87,000 compounds. About 540 (0.62%) were called active. The sample holds actives, similar compounds and a random draw of the others, so the mix is not that of the screen. How the calls were made is not given here. Results with a measured potency or affinity are listed apart.

The nature of this assay: MT1-MMP gene expression reporter suppression – cell-based, luciferase reporter, luminescence (AID 618).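 Further: actives suppress MT1-MMP promoter-driven transcription so potencies describe inhibitors.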 The settings on record: MT1-MMP promoter luciferase reporter cells. Background: A reporter such as luciferase makes a cellular process visible.
Regarding `COCCOC(=O)C1=C(C)NC2=C(C(=O)CCC2)C1c1cc2c(cc1Br)OCO2` (stereo not drawn), the compound was classed as inactive. For the compound `CN(C)c1ccc(/C=N/n2ncc3ccccc32)cc1`, the compound was called active. On to `CCOCCOC(=O)c1[nH]c2c(c1C)C(=O)CC(c1ccc(N(C)C)cc1)C2` (stereo not drawn), for which the call was inactive. Turning to `CCOC(=O)Nc1sc(C(=O)N(CC)CC)c(C)c1C(=O)OCC`, the compound was classed as inactive. To `Cc1nc(SCC(N)=O)[nH]c(=O)c1Cc1ccc(OC(C)C)cc1` belongs “inactive”; to `COc1cccc(-c2ccc(C#N)c(OC(=O)c3ccc(Cl)cc3)n2)c1`, “inactive”.

Consider `Nc1ccc(-c2nc3ccccc3[nH]2)cc1`, for which the compound was classed as inactive. For the compound `CCOc1ccc(NC(=O)c2ccncc2)cc1`, the compound was classed as inactive. Take `Cc1nc2sc(C(c3cccs3)N3CCN(c4cccc(Cl)c4)CC3)c(O)n2n1` (stereo not drawn): the result was inactive.

As to `O=C(Cc1cccs1)NCc1cccs1`, the outcome was inactive. To `COC(=O)c1sc(S(=O)(=O)N2CCCCC2)c(C(=O)OC)c1C` belongs “inactive”. Take `Cc1ccc(C)c(OCCCCn2ccnc2)c1`: the compound was called inactive.

Turning to `c1ccc(C2=Nn3c(nnc3-c3ccncc3)SC2)cc1`, the outcome was inactive. To `CCOC(=O)N1CCN(C(=O)c2ccc3c(c2)sc2nc(-c4ccccc4)cn23)CC1` belongs “inactive”; to `COc1cccc(NC(=O)C2C3C=CC4(O3)C2C(=O)N(C2CC2)C4C(=O)NC2CCCCC2C)c1` (stereo not drawn), “inactive”. To `CCC(C)(C)n1nnnc1C(c1ccc2ncccc2c1)N1CCN2CCCC2C1` (stereo not drawn) belongs “inactive”; to `O=C(CN1CCN(c2ccccn2)CC1)N1c2ccccc2Sc2ccc(C(F)(F)F)cc21`, “inactive”. Take `N#C/C(=C/c1ccc(N2CCOCC2)o1)c1nc2ccccc2[nH]1`: the compound was called inactive. On to `Cc1ccc2[nH]c(=O)c(-c3noc(C(C)C)n3)cc2c1`, for which the result was inactive. With `CCCCN(CCCNC(=O)C1CCN(S(=O)(=O)N2CCOCC2)CC1)Cc1ccccc1`, the outcome was inactive.

Regarding `CC(C)CCn1c(N)c(S(=O)(=O)c2cccs2)c2nc3ccccc3nc21`, the result was active. Take `Cc1ccc(C(=O)NNC(=O)Cc2ccccc2)cc1`: the outcome was inactive. `O=C1CC(N2CCC(c3nc4ccccc4o3)CC2)C(=O)N1c1ccc(Cl)cc1` (stereo not drawn): the compound was classed as inactive. For the compound `Cc1cc(C(=O)Nc2ccccc2)oc1C`, the call was inactive.

Consider `COc1ccc(-c2cc(C(F)(F)F)nc(S(C)(=O)=O)n2)cc1OC`, for which the compound was called inactive. To `CC(=O)c1ccc(NS(=O)(=O)c2ccc(CC(C)C)cc2)cc1` belongs “inactive”; to `Cc1c(N/C=C/C(=O)c2ccc(Cl)cc2)c(=O)n(-c2ccccc2)n1C`, “inactive”; to `Brc1ccc(-c2nc(-c3ccccc3)no2)o1`, “inactive”. `Cc1ccc(Cn2c(-n3nc(C)cc3C)nc3c2c(=O)[nH]c(=O)n3C)cc1`: the call was inactive. To `Cc1ccc(-c2nn3c(C)nnc3s2)cc1NC(=O)C(C)C` belongs “inactive”.

Take `O=C(O)CN1C(=O)Nc2ccc(Br)cc2C1c1ccccc1` (stereo not drawn): the outcome was inactive.

As for `Cn1ncc(N=Cc2ccc([N+](=O)[O-])cc2)c1C(=O)N1CCOCC1`, the compound was classed as inactive. Turning to `CCc1ccc2oc(-c3cccc(NC(=O)c4cccnc4)c3)nc2c1`, the compound was called inactive. To `O=C(CC(Nc1ccc(Cl)cc1)C(=O)O)c1ccccc1` (stereo not drawn) belongs “inactive”. Consider `CCSc1nnc(NC(=O)CSc2nccn2-c2cccc(C)c2C)s1`, for which the compound was called inactive.

As for `CCOc1ccc(C2c3c(oc4ccccc4c3=O)C(=O)N2CCCN2CCOCC2)cc1OCC` (stereo not drawn), the compound was classed as inactive.

With `CCCOc1ccc2nc(NC(=O)OC)[nH]c2c1`, the compound was called inactive. Take `COc1cc(-c2nc3ccccc3s2)ccc1O`: the result was inactive.

In the case of `C[C@@H](NC(=O)c1coc(=O)c(Br)c1)c1ccccc1`, the compound was classed as inactive.

As for `Cc1noc(NS(=O)(=O)c2ccc(NC(=O)CSc3nc4ccccc4[nH]3)cc2)c1C`, the compound was called inactive. Regarding `Cc1cc(C)n(C(=O)CN2C(=O)c3ccccc3C2=O)n1`, the call was inactive. In the case of `COC(=O)C(Cc1cnc(Cl)s1)(C(=O)OC)c1ccc([N+](=O)[O-])cc1`, the call was inactive.

As for `CC(C)(C)NS(=O)(=O)c1ccc(CCC(=O)NCc2cccnc2)cc1`, the outcome was inactive.

For the compound `O=C(Nc1ccc(NC(=O)C2CCCCC2)cn1)c1ccco1`, the call was active.

As to `CC(=O)c1c(C)[nH]c(C(=O)Nc2cc(C)ccc2C)c1C`, the call was inactive.

In the case of `O=C(CCCC(=O)N(CC(=O)NC1CCCC1)Cc1ccccc1)Nc1ccccn1`, the call was inactive.

On to `c1ccc(-c2noc(C3CCCCC3)n2)nc1`, for which the call was inactive. Take `Cc1ccsc1C(=O)OCC(=O)c1cc(C)n(CC2CCCO2)c1C` (stereo not drawn): the call was active.

In the case of `CNc1cc([N+](=O)[O-])ccc1N/C=C/C(=O)c1cccs1`, the compound was classed as inactive. Regarding `CN(C)CC(C(=O)c1ccccc1)c1ccccc1` (stereo not drawn), the result was active.

As for `O=C(c1cc(-c2ccccc2)on1)N1CCCC1`, the result was inactive. Turning to `COC(=O)c1ccc(-c2nc3ccccc3o2)cc1`, the compound was classed as inactive. As to `O=C(c1cc(-c2ccc(Cl)cc2Cl)on1)N1CCOCC1`, the outcome was active. Take `O=C(CSc1nnc(CNC(=O)c2cccs2)o1)NCCc1ccccc1`: the call was inactive. Take `Nc1cc(N)cc(-c2nc3ccccc3o2)c1`: the compound was called inactive. On to `Nc1ccc(Br)c2c1C(=O)c1ccccc1C2=O`, for which the compound was called inactive. Regarding `O=C(c1ccco1)N1CCN=C1SCc1ccc(F)cc1`, the compound was classed as inactive. Take `CC1=C(C)/C(=N\OS(=O)(=O)c2ccccc2)C=CC1=O`: the compound was classed as inactive. As to `CC(=O)NC(c1ccco1)c1ccc2cccnc2c1O` (stereo not drawn), the outcome was inactive. To `Nc1ccc2c(c1)C(=O)C(=O)c1ccccc1-2` belongs “active”; to `COc1ccc(NC(=O)CSc2nnc(-c3cccnc3)o2)cc1`, “inactive”.

As for `O=C1NC2(CCOc3ccccc32)C(=O)N1CC(=O)N(Cc1ccccc1)C1CCS(=O)(=O)C1` (stereo not drawn), the compound was called inactive. Regarding `Cc1ccc(-c2nc3ccccn3c2NC(=O)c2ccco2)cc1`, the result was inactive. Regarding `CC(C)(C)c1ccc(C(=O)Nc2cnccn2)cc1`, the compound was called active. Consider `Cc1cc(=O)n2nc(N3CCC(C(=O)NCc4cccnc4)CC3)sc2n1`, for which the outcome was inactive. In the case of `COc1ccc2c(c1)Cc1sc(NC(=O)c3ccco3)nc1-2`, the outcome was inactive.

`COCCCN1C(=O)C(=O)/C(=C(/O)c2ccc(OC(C)C)cc2)C1c1ccncc1` (stereo not drawn): the call was inactive. In the case of `COc1ccc(-n2c(Cc3cccn3C)nnc2SCC(=O)Nc2cccc(F)c2)cc1`, the compound was classed as inactive. As to `CCOC(=O)c1[nH]c2c(c1C)C(=O)CC(c1ccco1)C2` (stereo not drawn), the call was active.

Turning to `COCC(C)n1c(C)cc(C(=O)CSc2ccc(NC(C)=O)cc2)c1C` (stereo not drawn), the compound was called inactive.

With `COc1ccc(OC)c(Nc2cc(C)nc3ccccc23)c1`, the compound was called inactive.

For `CC(CNS(=O)(=O)c1cc(Cl)ccc1Cl)CN(C)C` (stereo not drawn), the result was inactive. For the compound `c1c2c(cc3sc(N4CCCCC4)nc13)OCCO2`, the compound was called active. For `COc1ccc(C(=O)Nc2c(F)c(F)c(F)c(F)c2F)c(OC)c1`, the outcome was inactive. Regarding `Cc1ccc(NC(=O)C2CCN(C(=O)NC3CCCCC3)CC2)cc1`, the outcome was inactive.

Turning to `COc1cccc(C(=O)/C=C/Nc2cc(C)ccc2O)c1`, the compound was classed as inactive. On to `Cc1cnc(NC(=O)c2cc3c(s2)CCCC3)s1`, for which the result was inactive. For `CC(=O)N=c1sc2ccccc2n1C`, the outcome was inactive. With `COc1ccc(CNc2ccccc2SC)cc1OC`, the call was inactive. As to `CCc1ccc2oc(-c3cc(N)ccc3O)nc2c1`, the result was active. With `CC(=O)N1CCn2c3c(c(=O)c4cc(C)ccc42)CCC31` (stereo not drawn), the outcome was inactive. As for `CCOC(=O)/C(=C/Nc1ccccc1)[N+](=O)[O-]`, the compound was classed as inactive.

`CC(=O)Nc1ccc2nc(-c3ccccn3)[nH]c2c1`: the result was inactive. `O=C(CSc1ncnc2ccccc12)N1CCN(c2ccccc2)CC1`: the compound was called inactive.

On to `O=C(Nc1cnc2ccccc2c1)c1ccncc1`, for which the compound was classed as inactive. To `NC(=O)C1(N2CCCCC2)CCN(c2nc(-c3ccccc3)cs2)CC1` belongs “inactive”; to `Cc1ccc(OCc2nc(-c3ccccn3)no2)cc1`, “inactive”; to `Cc1nnc2n(C3CCCCC3)c(=O)c3c4c(sc3n12)CCC4`, “inactive”. In the case of `COC(=O)c1c(O)c2ccccc2[nH]c1=O`, the compound was classed as inactive.

As to `CCCC(=O)Nc1c(-c2cccs2)c(=O)c2ccccc2n1CC`, the outcome was inactive.

In the case of `O=C(NCCOc1nc(N2CCOCC2)nc(N2CCOCC2)n1)Nc1ccc(Cl)cc1`, the call was inactive. `O=C(CSc1ccccc1)Nc1cccnc1`: the outcome was inactive. For `O=C(Nc1nc2ccc(Cl)cc2s1)c1ccco1`, the compound was called inactive. As for `O=C(/C=N/O)Nc1ccccc1C(=O)O`, the call was inactive. To `CCCCS(=O)(=O)/C=C/[C@H]1[C@H](S(=O)(=O)CCCC)[C@H]2C=C[C@@H]1C2` belongs “inactive”; to `CCOC(=O)c1sc2nc(-c3ccco3)c3c(c2c1N)CC(C)(C)OC3`, “inactive”. Consider `COC(=O)c1sc(NC(=O)c2ccoc2C)nc1C`, for which the call was inactive. To `CCOc1cc(/C=N/N=C(/N)c2nonc2N)cc(Br)c1OCc1ccc(Cl)cc1` belongs “inactive”. To `CCOc1ccc(-c2cc(CCCC(=O)Nc3cccc(OC)c3)no2)cc1` belongs “inactive”.

`CCN(CCCNC(=O)CN1C(=O)COc2ccccc21)c1ccccc1`: the compound was classed as inactive. In the case of `C=CCNc1sc(C(=O)c2ccc(Br)s2)c(N)c1C#N`, the call was inactive. As for `CCOc1ccccc1CNC(=O)C1CCCN(c2nc3ccccc3o2)C1` (stereo not drawn), the result was inactive. Turning to `COc1ccc(CCN2CCC(Nc3nc4ccccc4n3Cc3ccc(F)cc3)CC2)cc1`, the compound was called active. As for `COc1ccc(C)c(S(=O)(=O)Nc2ccc(OCC(=O)O)cc2)c1`, the compound was called inactive.

Consider `COc1ccccc1N1CCN(C(=O)CSc2nnc(NC(=O)c3ccco3)s2)CC1`, for which the compound was called inactive. To `O=C(Cn1nc(C(=O)O)c2ccccc2c1=O)NCCC1=CCCCC1` belongs “inactive”; to `Cc1ccc(Oc2cc(-n3nc(C)cc3C)ncn2)cc1`, “inactive”. On to `O=C(O)c1ccc(C(=O)Nc2cccc(NC(=O)C3CCCO3)c2)cc1` (stereo not drawn), for which the result was inactive. `O=C(C1c2ccccc2Oc2ccccc21)N1CCN(c2ccc(Cl)cc2)CC1`: the compound was classed as inactive. In the case of `Cc1cc(C(=O)NCCCN2CCN(C3CCCCC3)CC2)n(-c2ccccc2)n1`, the outcome was inactive. Consider `O=C(O)c1ccc(COc2ccc(CO)cc2Cl)cc1`, for which the compound was classed as inactive. As to `c1ccc(NC2=Nc3ccccc3CC2)cc1`, the compound was called inactive.

As for `Cc1ccc2c(c1)c(=O)c1c3n2CCN(C(=O)CCl)C3CC1` (stereo not drawn), the compound was classed as active. To `CCOC(=O)c1[nH]c(C)c(C(=O)Nc2ccc(C)c(Cl)c2)c1C` belongs “inactive”; to `Cc1nc(CSc2nc3[nH]ncc3c(=O)n2-c2ccccc2)cs1`, “inactive”; to `Cc1ccsc1C(=O)OCc1csc(-c2ccccc2)n1`, “active”.

`Cc1cc(C)cc(NC(=O)CCn2ccnc2C)c1`: the outcome was inactive. Turning to `CCCCN(C)C(=O)c1oc2ccc(S(=O)(=O)N3CCCCCC3)cc2c1C`, the result was inactive. As for `CC1=[N+]([O-])C(N2CCOCC2)C(O)(c2ccccc2)C1` (stereo not drawn), the result was inactive. As for `CCCCC(=O)Nc1ccc(C(=O)N2CCC(C(=O)OCC)CC2)cc1`, the compound was called inactive. Regarding `CCCc1cc(C(=O)Nc2cc(OC)c(Cl)cc2OC)no1`, the compound was classed as inactive. As for `CCCCc1ccc(-c2ccc(Br)cc2)nc1`, the compound was called inactive. For the compound `COCCNC(=O)C(c1cccs1)N(CCc1ccccc1)C(=O)Cn1nnc2ccccc21` (stereo not drawn), the call was inactive.
